Data taken from PubChem BioAssay (EPA / NIEHS).
“And” between values parts separate entries of the source, which are not always exact repeats. Equal entries are not always repeated. Results filed as inconclusive are left out. Where a structure was tested more than once in an assay, its records may differ in their call. The source made the active and inactive calls. How the source made its calls, unless noted: active means hit-call score of the fitted dose curve at least 0.9, where 1 is the maximum; inconclusive means response in the unintended direction; inactive means score below 0.9.

What was measured:
[1] = target: human Serotonin Transporter (SERT), SLC6A4 (gene 6532) (UniProt P31645); experiment: NVS_TR_hSERT: NovaScreen (NVS) Transporter Assay for human Serotonin Transporter (SERT) (AID 2283372)
Procedure, shortened: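 Radioligand binding to native SERT in human platelet membranes, read by filter-based scintillation counting 1 h after dosing. Primary screen in duplicate at 25 uM; actives followed up in concentration series; loss of signal versus DMSO baseline.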

[2] = tested on: rat Norepinephrine Transporter (NET), gene 83511; experiment: NVS_TR_rNET: NovaScreen (NVS) Transporter Assay for rat Norepinephrine Transporter (NET) (AID 2283373)
Procedure, shortened: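 Rat forebrain membranes; radioligand binding measured by filter-based scintillation counting 1 hour after dosing. Loss of specific binding versus DMSO baseline scored; primary screen in duplicate at 25 uM, actives followed up in concentration series.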

[3] = target: human Dopamine Transporter (DAT), SLC6A3 (gene 6531) (UniProt Q01959); experiment: NVS_TR_hDAT: NovaScreen (NVS) Transporter Assay for human Dopamine Transporter (DAT) (AID 2283374);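 further: activity means loss of bound radioligand signal relative to DMSO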
Procedure, shortened: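 Test chemicals were first screened in duplicate at 25 uM, with actives retested as concentration series. Displacement of a specific radioligand from cell-free human dopamine transporter was measured after 1 h by filtration and scintillation counting.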

[4] = target: human Norepinephrine Transporter (NET), SLC6A2 (gene 6530) (UniProt P23975); experiment: NVS_TR_hNET: NovaScreen (NVS) Transporter Assay for human Norepinephrine Transporter (NET) (AID 2283377);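 further: cell-free membrane protein extracted from CHO cells expressing human NET; displacement of radioligand from human NET seen as loss of scintillation signal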
Procedure, shortened: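 Scintillation counts of filter-retained radioligand served as the readout, taken 1 h post-dosing in a cell-free CHO-derived system. Test chemicals ran first at 25 uM in duplicate; confirmed hits were retested across concentrations.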

[5] = target: mouse Estrogen Receptor alpha (Era), Esr1 (gene 13982) (UniProt P19785); experiment: NVS_NR_mERa: NovaScreen (NVS) Nuclear Receptor Binding Assay for mouse Estrogen Receptor alpha (Era) (AID 2283378);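 further: hit means loss of bound radioligand signal relative to DMSO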
Procedure, shortened: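 Filter radiodetection of radioligand displacement from extracted receptor protein, measured 18 h post-dose. Single 25 uM concentration in duplicate initially, with concentration-series follow-up. Binding loss fitted relative to DMSO.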

[6] = target: Agonist Androgen Response Element (ARE), AR (gene 367) (UniProt P10275); experiment: OT_AR_ARELUC_AG_1440: Odyssey Thera (OT) 24-hour CHO-K1 Luciferase Assay for Agonist Androgen Response Element (ARE) (AID 2283379)
Procedure, shortened: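 Agonist mode, 24 h exposure in CHO-K1 ARE-luciferase cells; values reflect luminescence induction over vehicle.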

[7] = target: Estrogen receptor (Homo sapiens) (UniProt P03372); experiment: OT_ERa_GFPERaERE_0480: Odyssey Thera (OT) 8-hour HeLa Transcription Induction Assay for Estrogen Receptor (AID 2283381; active means hit-call score of the fitted dose curve at least 0.9, where 1 is the maximum; inactive means score below 0.9)
Procedure, shortened: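 HeLa cells expressing GFP reporter under estrogen response element, imaged 8 h after dosing. GFP induction quantified by high-content fluorescence microscopy image analysis; gain of signal fitted versus DMSO.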

[8] = target: Peroxisome proliferator-activated receptor gamma (Homo sapiens) (UniProt P37231); experiment: NVS_NR_hPPARg: NovaScreen (NVS) Nuclear Receptor Binding Assay for human Peroxisome Proliferator-activated Receptor gamma (PPARg) (AID 2283370)
Procedure, shortened: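 Fluorescence polarization readout of ligand binding to extracted human PPARg, measured at 2 h. Duplicate single-point screen at 25 uM, then concentration-series retesting; activity defined as signal loss versus DMSO.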

[9] = target: Estrogen receptor beta (Homo sapiens) (UniProt Q92731); experiment: OT_ER_ERbERb_1440: Odyssey Thera (OT) 24-hour HEK293T Protein-Complementation Assay for Estrogen Receptor-beta/-beta Homodimer (AID 2283380);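 further: fluorescence gain from ER beta LBD homodimer complementation read by laser scanning cytometry; scored as signal increase over DMSO baseline for both agonists and antagonists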
Procedure, shortened: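 Fluorescence increase, nuclear for agonists or whole-cell for antagonists, relative to DMSO vehicle, quantified by laser scanning cytometer after fixation and Draq5 staining. Readout from 24 h treatment of HEK293T cells carrying complementation-paired ER beta LBD (aa 310-547).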

[10] = target: rat Serotonin Transporter (SERT), Slc6a4 (gene 25553) (UniProt P31652); experiment: NVS_TR_rSERT: NovaScreen (NVS) Transporter Assay for rat Serotonin Transporter (SERT) (AID 2283375)
Procedure, shortened: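 Radioligand binding with competitive displacement on rat forebrain membrane preparations, counted by filtration and scintillation after 1 h. Primary single-point duplicates at 25 uM; active chemicals followed up in concentration-response. DMSO served as baseline.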

Sequence of Agonist Androgen Response Element (ARE), AR (gene 367) (P10275 whole entry, looked up): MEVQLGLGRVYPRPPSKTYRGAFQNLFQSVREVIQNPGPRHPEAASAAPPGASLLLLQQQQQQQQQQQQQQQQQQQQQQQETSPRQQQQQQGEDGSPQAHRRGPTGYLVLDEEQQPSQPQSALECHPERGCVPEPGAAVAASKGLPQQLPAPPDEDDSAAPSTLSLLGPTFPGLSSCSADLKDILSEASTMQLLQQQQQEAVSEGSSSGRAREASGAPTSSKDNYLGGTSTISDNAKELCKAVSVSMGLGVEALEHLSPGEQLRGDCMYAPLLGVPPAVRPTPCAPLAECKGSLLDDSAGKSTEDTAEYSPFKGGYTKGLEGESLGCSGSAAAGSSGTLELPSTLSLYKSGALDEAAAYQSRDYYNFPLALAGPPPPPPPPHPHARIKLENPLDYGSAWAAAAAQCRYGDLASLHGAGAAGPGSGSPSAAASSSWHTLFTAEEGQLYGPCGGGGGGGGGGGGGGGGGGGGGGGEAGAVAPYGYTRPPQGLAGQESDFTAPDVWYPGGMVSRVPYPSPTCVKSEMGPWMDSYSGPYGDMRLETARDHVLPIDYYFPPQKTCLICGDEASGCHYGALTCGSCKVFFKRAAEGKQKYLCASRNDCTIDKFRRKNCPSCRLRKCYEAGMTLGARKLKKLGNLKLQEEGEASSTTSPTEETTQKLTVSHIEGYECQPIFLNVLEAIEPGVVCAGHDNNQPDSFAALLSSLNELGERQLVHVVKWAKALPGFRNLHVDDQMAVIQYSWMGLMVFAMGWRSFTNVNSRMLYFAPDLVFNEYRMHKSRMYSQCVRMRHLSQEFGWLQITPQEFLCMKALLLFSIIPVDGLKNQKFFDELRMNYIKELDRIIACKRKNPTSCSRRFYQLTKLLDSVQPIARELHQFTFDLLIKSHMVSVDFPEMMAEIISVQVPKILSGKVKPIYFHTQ
Sequence of Estrogen receptor (Homo sapiens) (P03372 whole entry, looked up): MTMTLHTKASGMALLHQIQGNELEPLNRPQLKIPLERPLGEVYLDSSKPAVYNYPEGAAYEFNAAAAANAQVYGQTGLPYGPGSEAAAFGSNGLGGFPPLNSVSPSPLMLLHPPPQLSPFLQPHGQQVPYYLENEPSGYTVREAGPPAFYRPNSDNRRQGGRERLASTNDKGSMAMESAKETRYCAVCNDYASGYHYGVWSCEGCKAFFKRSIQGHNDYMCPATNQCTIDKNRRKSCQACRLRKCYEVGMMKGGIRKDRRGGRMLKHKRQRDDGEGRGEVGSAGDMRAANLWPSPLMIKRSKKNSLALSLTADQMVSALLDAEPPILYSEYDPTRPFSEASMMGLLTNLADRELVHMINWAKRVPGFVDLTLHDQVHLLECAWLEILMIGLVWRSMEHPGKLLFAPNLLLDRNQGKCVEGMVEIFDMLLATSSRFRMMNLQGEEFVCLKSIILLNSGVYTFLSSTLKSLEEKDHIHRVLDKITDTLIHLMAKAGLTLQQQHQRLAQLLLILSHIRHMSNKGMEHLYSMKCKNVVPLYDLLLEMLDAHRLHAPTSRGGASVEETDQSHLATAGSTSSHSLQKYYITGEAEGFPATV
Sequence of Peroxisome proliferator-activated receptor gamma (Homo sapiens) (P37231 whole entry, looked up): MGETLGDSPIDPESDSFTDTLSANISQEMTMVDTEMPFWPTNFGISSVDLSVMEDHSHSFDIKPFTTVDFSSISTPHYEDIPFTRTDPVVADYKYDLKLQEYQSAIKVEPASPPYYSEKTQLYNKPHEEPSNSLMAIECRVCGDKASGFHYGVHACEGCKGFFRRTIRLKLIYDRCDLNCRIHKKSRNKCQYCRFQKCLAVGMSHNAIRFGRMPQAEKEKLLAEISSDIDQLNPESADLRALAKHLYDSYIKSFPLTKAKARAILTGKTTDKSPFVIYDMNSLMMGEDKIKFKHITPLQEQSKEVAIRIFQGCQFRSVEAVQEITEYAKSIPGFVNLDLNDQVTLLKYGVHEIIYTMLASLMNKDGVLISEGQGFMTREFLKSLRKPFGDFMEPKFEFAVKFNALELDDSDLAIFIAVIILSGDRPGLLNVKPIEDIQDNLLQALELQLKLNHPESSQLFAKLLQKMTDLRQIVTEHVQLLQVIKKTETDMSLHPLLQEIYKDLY
Sequence of Estrogen receptor beta (Homo sapiens) (Q92731 whole entry, looked up, the tested form may be a part): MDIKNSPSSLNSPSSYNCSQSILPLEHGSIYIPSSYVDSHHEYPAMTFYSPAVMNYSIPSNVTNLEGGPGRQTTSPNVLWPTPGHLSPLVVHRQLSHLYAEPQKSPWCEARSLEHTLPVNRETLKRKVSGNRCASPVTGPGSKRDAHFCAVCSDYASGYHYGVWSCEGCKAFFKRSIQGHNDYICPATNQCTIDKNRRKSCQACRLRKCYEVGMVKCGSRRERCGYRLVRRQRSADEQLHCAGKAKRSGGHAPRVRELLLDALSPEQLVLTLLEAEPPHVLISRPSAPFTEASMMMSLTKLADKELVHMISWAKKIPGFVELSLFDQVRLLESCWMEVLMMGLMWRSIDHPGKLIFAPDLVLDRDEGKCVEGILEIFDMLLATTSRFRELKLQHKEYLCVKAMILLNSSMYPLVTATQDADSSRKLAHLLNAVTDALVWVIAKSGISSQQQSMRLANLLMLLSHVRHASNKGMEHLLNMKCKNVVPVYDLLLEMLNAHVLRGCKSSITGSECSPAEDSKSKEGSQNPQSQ
Sequence of human Norepinephrine Transporter (NET), SLC6A2 (gene 6530) (P23975 whole entry, looked up): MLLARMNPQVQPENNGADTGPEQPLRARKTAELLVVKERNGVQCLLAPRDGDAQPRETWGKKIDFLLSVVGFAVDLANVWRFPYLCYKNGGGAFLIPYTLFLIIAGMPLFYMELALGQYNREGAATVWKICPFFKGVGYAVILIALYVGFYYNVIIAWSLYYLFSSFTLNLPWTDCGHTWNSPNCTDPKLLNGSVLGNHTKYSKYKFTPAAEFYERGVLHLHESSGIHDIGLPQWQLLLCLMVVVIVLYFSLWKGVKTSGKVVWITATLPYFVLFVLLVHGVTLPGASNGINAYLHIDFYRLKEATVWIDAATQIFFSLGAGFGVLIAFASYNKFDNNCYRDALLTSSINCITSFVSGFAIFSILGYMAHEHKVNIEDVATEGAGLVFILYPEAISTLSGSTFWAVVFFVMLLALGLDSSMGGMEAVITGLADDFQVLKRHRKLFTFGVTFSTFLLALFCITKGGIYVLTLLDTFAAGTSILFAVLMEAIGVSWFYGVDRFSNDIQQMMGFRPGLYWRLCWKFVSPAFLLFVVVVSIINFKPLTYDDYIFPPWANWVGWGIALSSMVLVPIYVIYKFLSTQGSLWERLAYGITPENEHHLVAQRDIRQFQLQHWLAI
Sequence of mouse Estrogen Receptor alpha (Era), Esr1 (gene 13982) (P19785 whole entry, looked up): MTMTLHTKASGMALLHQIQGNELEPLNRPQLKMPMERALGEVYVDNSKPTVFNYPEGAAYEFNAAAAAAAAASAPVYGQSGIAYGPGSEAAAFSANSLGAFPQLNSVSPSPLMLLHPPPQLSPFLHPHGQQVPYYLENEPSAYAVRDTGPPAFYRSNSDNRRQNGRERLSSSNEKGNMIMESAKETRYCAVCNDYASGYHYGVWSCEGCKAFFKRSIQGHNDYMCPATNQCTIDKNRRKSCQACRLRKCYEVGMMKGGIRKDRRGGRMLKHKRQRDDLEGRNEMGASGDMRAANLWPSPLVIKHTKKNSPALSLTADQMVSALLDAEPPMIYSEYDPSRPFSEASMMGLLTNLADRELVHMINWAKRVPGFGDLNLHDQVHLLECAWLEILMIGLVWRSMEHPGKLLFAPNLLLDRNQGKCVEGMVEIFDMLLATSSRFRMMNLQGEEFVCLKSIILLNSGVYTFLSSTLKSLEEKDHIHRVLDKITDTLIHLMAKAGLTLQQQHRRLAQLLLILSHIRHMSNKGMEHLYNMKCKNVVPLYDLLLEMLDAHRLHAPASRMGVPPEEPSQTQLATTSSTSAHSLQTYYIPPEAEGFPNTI
Sequence of human Dopamine Transporter (DAT), SLC6A3 (gene 6531) (Q01959 whole entry, looked up): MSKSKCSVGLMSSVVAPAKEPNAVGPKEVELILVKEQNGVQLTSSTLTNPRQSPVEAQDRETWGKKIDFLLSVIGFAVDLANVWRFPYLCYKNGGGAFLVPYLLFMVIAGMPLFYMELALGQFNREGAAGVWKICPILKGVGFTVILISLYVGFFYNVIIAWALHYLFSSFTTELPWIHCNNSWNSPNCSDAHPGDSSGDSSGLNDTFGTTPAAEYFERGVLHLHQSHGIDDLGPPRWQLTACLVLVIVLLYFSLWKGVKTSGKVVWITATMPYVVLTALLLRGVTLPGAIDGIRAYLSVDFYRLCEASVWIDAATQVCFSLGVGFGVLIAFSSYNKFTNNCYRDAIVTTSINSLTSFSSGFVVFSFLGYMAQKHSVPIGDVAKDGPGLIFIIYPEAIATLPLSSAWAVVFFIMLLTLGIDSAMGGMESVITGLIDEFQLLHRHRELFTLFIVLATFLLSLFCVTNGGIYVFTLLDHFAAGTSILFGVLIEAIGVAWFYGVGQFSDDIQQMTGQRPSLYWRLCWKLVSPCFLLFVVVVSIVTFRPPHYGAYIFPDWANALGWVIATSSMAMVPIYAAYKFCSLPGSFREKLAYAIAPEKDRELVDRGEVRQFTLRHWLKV
Sequence of human Serotonin Transporter (SERT), SLC6A4 (gene 6532) (P31645 whole entry, looked up): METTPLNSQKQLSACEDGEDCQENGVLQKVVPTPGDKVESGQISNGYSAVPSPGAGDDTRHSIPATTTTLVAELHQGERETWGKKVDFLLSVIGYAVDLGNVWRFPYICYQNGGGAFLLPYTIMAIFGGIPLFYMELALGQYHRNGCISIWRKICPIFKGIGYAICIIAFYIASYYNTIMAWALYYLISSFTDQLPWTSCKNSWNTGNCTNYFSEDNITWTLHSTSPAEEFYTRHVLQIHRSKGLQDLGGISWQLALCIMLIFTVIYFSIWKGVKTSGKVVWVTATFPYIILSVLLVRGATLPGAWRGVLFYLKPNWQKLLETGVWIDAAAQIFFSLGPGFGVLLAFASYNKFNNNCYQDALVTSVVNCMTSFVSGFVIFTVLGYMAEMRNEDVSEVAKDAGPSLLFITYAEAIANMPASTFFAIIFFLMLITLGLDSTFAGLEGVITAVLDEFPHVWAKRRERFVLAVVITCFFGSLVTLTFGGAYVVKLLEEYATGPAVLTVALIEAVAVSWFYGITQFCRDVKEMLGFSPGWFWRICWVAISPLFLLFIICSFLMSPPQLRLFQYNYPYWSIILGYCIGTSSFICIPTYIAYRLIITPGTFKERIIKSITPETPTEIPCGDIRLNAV

CN(C)C(=O)C1(N2CCCCC2)CCN(CC[C@@]2(c3ccc(Cl)c(Cl)c3)CN(C(=O)c3ccccc3)CCO2)CC1
AC50 [1]: 36 µM (active) | AC50 [2]: 13.5 µM (active) | AC50 [3]: 2.76 µM (active) | AC50 [4]: 2.33 µM (active) | AC50 [5]: 0.203 µM (active) | outcome [6]: inactive | AC50 [7]: 16.8 µM (active)

C[C@]12CC[C@@H]3c4ccc(O)cc4CC[C@H]3[C@@H]1CC[C@H]2O
outcome [8]: inactive | AC50 [3]: 0.252 µM (active)

c1ccc2n[nH]nc2c1
outcome [8]: inactive | outcome [9]: inactive

CCCCCc1ccc(N)cc1
outcome [8]: inactive | AC50 [3]: 8.47 µM (active) | AC50 [5]: 0.0459 µM (active) | outcome [5]: inactive | outcome [9]: inactive | outcome [7]: inactive

CCCCOC(=O)c1ccc(O)cc1
outcome [8]: inactive | AC50 [4]: 13.9 µM (active) | outcome [6]: inactive | AC50 [9]: 4.49 µM (active) and 5.81 µM (active) and 6.38 µM (active)

CCOC(=O)O[C@H](C)OC(=O)c1ccc2c(c1)cc(C(=O)NC1CCN(C(C)C)CC1)n2Cc1cc(-c2ccc(Cl)s2)on1
outcome [1]: inactive | AC50 [2]: 15.5 µM (active) | AC50 [3]: 3.21 µM (active) | AC50 [4]: 1.95 µM (active) | outcome [9]: inactive

O=C(O)Cn1c(=O)n(Cc2ccc(Br)cc2F)c(=O)c2ccc(Cl)cc21
AC50 [8]: 42.4 µM (active) | outcome [6]: inactive | outcome [9]: inactive | outcome [7]: inactive

Clc1cc(Cl)c2c(c1)N=C1CCCCCN1C2
AC50 [2]: 4.16 µM (active) | AC50 [3]: 4.92 µM (active) | AC50 [4]: 3.55 µM (active)

CCN(Cc1cccc(S(=O)(=O)O)c1)c1ccc(C(=C2C=CC(=[N+](CC)Cc3cccc(S(=O)(=O)O)c3)C=C2)c2ccccc2S(=O)(=O)[O-])cc1
outcome [9]: inactive

c1ccc(C[n+]2cccc3ccccc32)cc1
AC50 [3]: 9.52 µM (active) | AC50 [10]: 6.24 µM (active) | AC50 [4]: 15.4 µM (active) | outcome [9]: inactive | outcome [7]: inactive

CCN(Cc1cccnc1)C(=O)c1cccc(Cl)c1[C@]1(C)C(=O)N(Cc2ccc(OC)cc2OC)c2ccc(Cl)cc21
outcome [6]: inactive | outcome [9]: inactive

OCCO
outcome [6]: inactive

Cc1ccc2oc(CN(Cc3ccccc3)C(=O)Nc3c(F)cc(F)cc3F)c(-c3ccc(Cl)cc3)c2c1
outcome [9]: inactive

O=C=NCCCCCCN=C=O
AC50 [3]: 16.3 µM (active) | outcome [9]: inactive

NC(=O)c1nc(-c2cccc(-c3cc(F)ccc3OCC(F)(F)C(F)(F)F)c2)n[nH]1
outcome [9]: inactive

CC(C)(c1cc(Br)c(O)c(Br)c1)c1cc(Br)c(O)c(Br)c1
outcome [5]: inactive | outcome [9]: inactive

CCCCCCCCCC(=O)O
outcome [3]: inactive | outcome [6]: inactive
